From PubChem
Shown is part of a subset that was picked to be rich in hits.
Tb PYK inh: T. brucei pyruvate kinase inhibition; AID 624173; TbPYK enzyme, Kinase-Glo Plus ATP luminescence, 45 min; Q57TT1; Potency, µM (doses to about 76.8 µM), for the others: at the top dose activity, negative = inhibition, hits mostly inhibitors; hit rate 0.12% among 410,000; further: potency means the concentration at half of the fitted maximal effect; on the % scale 0 is the no-effect control and ±100 the full control effect; nearly all actives have a fitted effect of over 50% in size
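In this concentration-response screen, enzyme-free wells defined baseline while DMSO plates tracked drift. Each reaction combined TbPYK, substrate, compound and 130 uM ADP for 45 min at room temperature. Kinase-Glo Plus luminescence gave the signal.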
Cycloheximide cs: affects cycloheximide protein synthesis inhibition readout, counter-screen | hit rate 12% among 300,000 | max response, % | cell reporter, cycloheximide protein synthesis inhibition counterscreen; in the data active means max response mostly above about 13%, no sharp cut-off; inactive means mostly below about 14%; further: read at 38.3 µM for the half of the compounds with a filed dose; 0% is about no effect
RE007 growth inh: less growth of the S. pombe RE007 Vpr strain | Potency, µM (top dose mostly 92.2 µM), for inactives: top-dose activity change, negative = less growth, hits mostly inhibitors | hit rate 0.21% among 360,000 | S. pombe RE007 Vpr strain, BacTiter-Glo ATP luminescence, 24 h; active means well fitted falling curve with a large enough effect; inconclusive means small, poorly fitted or top-dose-only effect; inactive means no such curve, though single readings can be large or run the other way; further: potency means the concentration at half of the fitted maximal effect; on the % scale 0 is the no-effect control and ±100 the full control effect; nearly all actives have a fitted effect of over 50% in size
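Fission yeast strain RE007, carrying one chromosomally integrated HIV-1 vpr copy, was seeded at OD 0.01 in PMG+AL medium with 23 nL pinned compound. After 24 h at 30 °C and 99% humidity, viability was read by BacTiter-Glo luminescence.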
LmPK inhibitor: blocks Leishmania mexicana pyruvate kinase activity; Q27686; purified LmPK, Kinase-Glo ATP luminescence, 1 h; Potency, µM (highest dose often 57.5 µM), inactives show at the highest dose activity change, negative = inhibition, usual class: inhibitors; hit rate 0.37% among 290,000; AID 1721; further: potency means the concentration at half of the fitted maximal effect; on the % scale 0 is the no-effect control and ±100 the full control effect
Target sequence (Q27686 whole entry, looked up): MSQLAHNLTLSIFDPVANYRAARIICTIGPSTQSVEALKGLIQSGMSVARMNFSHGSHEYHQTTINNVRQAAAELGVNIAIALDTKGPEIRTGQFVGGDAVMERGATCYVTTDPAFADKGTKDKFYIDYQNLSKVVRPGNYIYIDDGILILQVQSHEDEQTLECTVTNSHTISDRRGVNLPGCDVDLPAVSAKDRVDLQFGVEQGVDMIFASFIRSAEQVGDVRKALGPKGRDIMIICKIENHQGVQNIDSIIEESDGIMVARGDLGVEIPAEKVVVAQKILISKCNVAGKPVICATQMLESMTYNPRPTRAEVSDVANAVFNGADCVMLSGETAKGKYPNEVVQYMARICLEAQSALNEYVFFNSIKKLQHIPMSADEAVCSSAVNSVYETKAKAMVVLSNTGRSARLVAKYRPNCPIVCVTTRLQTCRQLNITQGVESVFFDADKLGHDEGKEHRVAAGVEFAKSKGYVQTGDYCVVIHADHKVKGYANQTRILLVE
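qHTS format; LmPK 0.1 nM; substrates PEP 0.5 mM and ADP 0.1 mM. One-hour room-temperature incubation, then coupled luciferase luminescence; 0.5 nM enzyme wells mark activation.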
Shiga toxin inh: inhibitors of Shiga toxin in Vero cells; inhibition, % at 38.7 µM; hit rate 9.2% among 290,000; Vero cells, Shiga toxin protein synthesis inhibition reporter; in the data active means inhibition mostly above about 28%, no sharp cut-off; inactive means mostly below about 43%; further: 0% is about no effect
Giardia FBPA inh: Giardia lamblia aldolase inhibition. AID 2451. A8B2U2. Potency, µM (titrated, usually from 59.6 µM), without a hit: top-dose activity, negative = inhibition, usual class: inhibitors. purified Giardia FBPA. hit rate 0.71% among 290,000; further: potency means the concentration at half of the fitted maximal effect; on the % scale 0 is the no-effect control and ±100 the full control effect; nearly all actives have a fitted effect of over 55% in size
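40 nM FBPA preincubated 10 min at RT with compound (up to 57.5 uM final), then substrate plus GAPDH/TPI/NAD/arsenate coupling and diaphorase/resazurin added. Fluorescence read after 20 min at RT, 525/598 nm.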
* marks the source's active call; other numbers are inactive results; ? = inconclusive; / = no result shown; + = active, no number; [ ] = dose if it differs, or a comment. Unless noted, the call rests on the fitted dose curve; in most records, active means well fitted curve in the direction sought with a large enough effect; inconclusive means small, poorly fitted or top-dose-only effect, or another doubt; inactive means no such curve, though single readings can be large; an effect the other way counts as inactive or inconclusive.

SMILES	Tb PYK inh	Cycloheximide cs	RE007 growth inh	LmPK inhibitor	Shiga toxin inh	Giardia FBPA inh
O=C(N/N=C/c1cc([N+](=O)[O-])ccc1O)NC12CC3CC(CC(C3)C1)C2	-4%	73*	15%	4%	96*	20%
O=C(C=Cc1cccs1)c1ccc(Cl)s1	-3%	/	?	/	/	/
Cc1ccc(C(=O)Nc2nc(=O)n(C(=O)c3ccccc3Cl)s2)cc1	-4%	31*	2%	-9%	49*	?
O=C(Nc1ccc2nc(-c3ccccn3)[nH]c2c1)C1CCCCC1	-2%	36*	3%	1%	57*	9%
CCc1ccc(C(=O)c2cn(Cc3ccccc3)c3cc(OC)c(OC)cc3c2=O)cc1	0%	/	/	/	/	/
Cn1c(SCC(=O)OC2CCCCC2)nnc1-c1ccco1	-4%	16*	4%	-5%	16	-7%
N/C(Cc1ccc(Cl)cc1)=N\OC(=O)CCc1ccccc1	-8%	/	-20%	/	/	/
CNc1ccc(C(=O)OCC(=O)Nc2ccnn2C(C)C)cc1[N+](=O)[O-]	1%	/	4%	/	/	/
NC(=O)CC1C(=O)N(c2ccccc2)C(=S)N1NC(=O)c1ccc(Br)cc1 (stereo not given)	-1%	29*	5%	-7%	55*	?
COc1ccc2nc(N=Nc3ccc(N(C)C)cc3)sc2c1	-23%	31*	-19%	?	126*	1%
CNc1ccc2nc3ccccc3[n+](C)c2c1	?	35*	?	-18%	67*	-17%
CC(C)CNC(=O)c1cc(-c2ccc3c(c2)OCO3)on1	-2%	39*	11%	-3%	74*	10%
Cc1ccc(-c2nn(-c3ccccc3)cc2C(N)=O)o1	-18%	12	1%	1%	-4	-1%
CCOC(=O)C/C(C)=N/NC(=O)c1cccs1	1%	22*	-9%	1%	71*	-5%
CCC(C(=O)Nc1c(C)cccc1C)n1c(-c2cnc(C)cn2)nc2ccccc21 (stereo not given)	/	/	0%	/	/	/
COc1ccc(NC(=O)C2CCN(C3=NS(=O)(=O)C(c4ccc(C)c(C)c4)=C3C)CC2)c(OC)c1	1%	/	/	/	/	/
C=C(C)C1(O)OC(=O)C=C1OC (stereo not given)	-7%	8.5*	-9%	2%	14	0%
Clc1ccc(-c2cn3c(n2)-c2ccccc2C3)cc1Cl	-2%	40*	2%	25µM*	64*	-21%
COc1ccc(C(C#N)=Cc2cccc(OC)c2OC)cc1	1%	/	-22%	/	/	/
COc1ccc(C(=O)/C=C/Sc2nc3ccccc3o2)cc1	2%	51*	13%	-5%	135*	-2%
O=C1CC(N2CCC(c3nc4ccccc4[nH]3)CC2)C(=O)N1c1cccc(F)c1 (stereo not given)	-1%	1	40µM*	-2%	-6	6%
COC(CSc1nc(N)c2c3c(sc2n1)CN(C)CC3)OC	-10%	31*	/	-2%	42	?
O=C(Nc1cccc(Cl)c1)Nc1nc(-c2ccccc2)cs1	-9%	-1	-9%	0%	17	-4%
COc1ccc(CCNCc2c(C(=O)O)c(C)n(Cc3c(F)cccc3Cl)c2C)cc1OC	-3%	/	/	/	/	/
O=C(Cn1cc(SCc2ccccc2F)c2ccccc21)N1CCCCCC1	-2%	/	/	/	/	/
SMILES	Tb PYK inh	Cycloheximide cs	RE007 growth inh	LmPK inhibitor	Shiga toxin inh	Giardia FBPA inh
Cc1cccc(CS(=O)(=O)c2ncc(Cl)c(C(=O)Nc3c(C)cccc3C)n2)c1	-12%	22*	-16%	-8%	20	/
Cc1ccc(NC(=O)c2ccc(S(=O)(=O)NCC3CCCO3)cc2)cc1 (stereo not given)	2%	9	-8%	2%	31*	0%
O=C(NCCc1cccc(Cl)c1)c1cccc([N+](=O)[O-])c1	5%	22*	5%	3%	16	-1%
CC(C)n1c(=O)[nH]c2ccccc21	1%	-3	-14%	0%	-2	23%
O=c1[nH]c(/C=C/c2cccc3ccccc23)nc2ccccc12	-10%	27	1%	-1%	46	-3%
Cn1c(/N=C/c2cccs2)nc2ccccc21	-14%	-6	-3%	14µM*	-13	-2%
O=c1c2ccccc2cnn1-c1ccc2ccccc2c1	-2%	33*	-28%	-29%	98*	0%
CCOc1ccccc1-n1c(SCC(=O)Nc2ccccc2C(=O)O)nc2ccccc2c1=O	1%	36*	5%	-4%	35*	10%
COc1ccc(/C=C2\SC(=O)N(CCNC(=O)C3CC4C=CC3C4)C2=O)cc1 (stereo not given)	3%	58*	-2%	4%	101*	1%
COc1ccc(OCC(O)CNC(=O)Nc2cccc3ccccc23)cc1 (stereo not given)	-8%	-1	0%	1%	-3	-6%
Cc1ccc(NC(=S)Nc2cccc3cnccc23)cc1	-18%	26*	-13%	-10%	20	?
O=C(Nc1cnc2ccccn2c1=O)c1ccc(Cl)cc1	3%	33*	-5%	-3%	113*	0%
CCC(Sc1nc2nccnc2c(=O)n1Cc1ccc(OC)cc1)C(=O)NC1CCCCC1 (stereo not given)	6%	/	/	/	/	/
CCC(C)NC(=O)c1cc2c(=O)n(CC)c3ccccc3c2s1 (stereo not given)	-6%	12*	-17%	3%	9	7%
CCOc1ccc(CCNC(=O)c2cc3cc4cc(OC)ccc4nc3s2)cc1OCC	7%	/	/	/	/	/
Cc1ccc(O)c(NC(=O)c2ccccc2-c2ccccc2C(=O)O)c1	-2%	-1	9%	6%	/	18%
COc1ccc(-n2nc(C(=O)NCC(=O)N3CCC4(CC3)OCCO4)c3ccccc3c2=O)cc1OC	-2%	17*	-2%	5%	37	2%
Cc1ccc(NC(=O)CSc2nnc(-c3ccccc3C)o2)cc1C	7%	1	10%	3%	25	-2%
CC(C)c1ccc(NC(=O)CN2C(=O)COc3ccc(S(=O)(=O)N4CCCCCC4)cc32)cc1	-11%	/	/	/	/	/
CC1CCCN(c2ccc(C(=O)NCc3ccco3)cc2[N+](=O)[O-])C1 (stereo not given)	-5%	7	21%	-4%	60*	0%
COc1ccc(NC(=O)c2ccc(C)cc2)c(OC)c1	0%	50*	-1%	2%	96*	-25%
COc1ccc(Oc2nccc(-c3ccccc3)c2C#N)cc1	0%	77*	-13%	3%	133*	0%
